Of roughly 8,800 targets only a part is listed; those with a hit were picked by preference. About 0.5% of all pairs of compound and target were hits. A number with no mark means an inactive call.
Experiments:
Test in all cases: log2 fold change, soluble protein after heating vs DMSO (PISA); higher = thermal stabilisation; K562 lysate, 10 uM; active = over 0.2 and 3.5 SD of the protein, either way, in both replicates (recomputed)
[1] = compound: NCC(=O)Nc1ccc(-n2nc(C(F)(F)F)cc2-c2ccc3c(ccc4ccccc43)c2)cc1
Outline: (§1)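 Quantification was by TMTpro 16plex LC-MS/MS with equalised channel sums, applied to the supernatant after 21,000xg for 90 min. Samples were crude K562 extract at 1 mg/mL protein in PBS pH 7.4 with 1 mM MgCl2, treated with 10 μM compound for 30 min, heated for 3 min across 48°C-58°C, pooled and brought to 0.5% NP-40 at 4°C. Values are log-two fold changes in thermal stability relative to solvent controls, from duplicates.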

vorinostat = compound: O=C(CCCCCCC(=O)Nc1ccccc1)NO [vorinostat]
Outline: as §1

silmitasertib = compound: O=C(O)c1ccc2c(c1)nc(Nc1cccc(Cl)c1)c1ccncc12 [silmitasertib]
Outline: as §1

[2] = compound: O=C1NC(=O)C(c2cnc3ccccn23)=C1c1cn2c3c(cc(F)cc13)CN(C(=O)N1CCCCC1)CC2
Outline: as §1

entospletinib = compound: c1cn2cc(-c3ccc4cn[nH]c4c3)nc(Nc3ccc(N4CCOCC4)cc3)c2n1 [entospletinib]
Outline: as §1

Sequence of UniProt P68363 (P68363 whole entry, looked up): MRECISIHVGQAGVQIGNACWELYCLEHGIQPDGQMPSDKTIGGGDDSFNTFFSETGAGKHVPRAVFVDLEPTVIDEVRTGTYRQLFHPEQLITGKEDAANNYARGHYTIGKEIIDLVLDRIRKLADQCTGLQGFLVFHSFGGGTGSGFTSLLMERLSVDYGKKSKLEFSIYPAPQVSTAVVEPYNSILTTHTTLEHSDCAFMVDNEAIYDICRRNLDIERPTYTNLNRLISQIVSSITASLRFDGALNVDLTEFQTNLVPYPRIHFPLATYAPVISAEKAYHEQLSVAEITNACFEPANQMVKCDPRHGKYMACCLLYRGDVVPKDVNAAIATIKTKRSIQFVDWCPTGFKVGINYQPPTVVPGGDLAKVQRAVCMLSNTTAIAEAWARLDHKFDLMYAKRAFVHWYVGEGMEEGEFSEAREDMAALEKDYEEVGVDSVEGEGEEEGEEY
Sequence of UniProt P36406 (P36406 whole entry, looked up): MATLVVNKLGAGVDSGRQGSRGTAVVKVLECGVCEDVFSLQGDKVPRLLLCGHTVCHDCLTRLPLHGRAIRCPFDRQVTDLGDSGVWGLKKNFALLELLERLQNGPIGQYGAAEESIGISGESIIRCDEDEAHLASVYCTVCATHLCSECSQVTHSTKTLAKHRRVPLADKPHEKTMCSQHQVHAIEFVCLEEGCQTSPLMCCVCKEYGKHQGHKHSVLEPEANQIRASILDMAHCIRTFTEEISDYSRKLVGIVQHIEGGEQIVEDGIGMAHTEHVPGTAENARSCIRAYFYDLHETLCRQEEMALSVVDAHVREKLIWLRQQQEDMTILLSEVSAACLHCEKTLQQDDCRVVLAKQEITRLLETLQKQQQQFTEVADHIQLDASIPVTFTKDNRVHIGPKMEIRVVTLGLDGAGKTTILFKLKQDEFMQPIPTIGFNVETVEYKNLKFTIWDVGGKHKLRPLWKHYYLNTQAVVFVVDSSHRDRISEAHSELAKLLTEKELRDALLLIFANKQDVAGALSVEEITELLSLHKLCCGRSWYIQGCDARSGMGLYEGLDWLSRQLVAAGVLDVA
Sequence of UniProt Q9UHD2 (Q9UHD2 whole entry, looked up): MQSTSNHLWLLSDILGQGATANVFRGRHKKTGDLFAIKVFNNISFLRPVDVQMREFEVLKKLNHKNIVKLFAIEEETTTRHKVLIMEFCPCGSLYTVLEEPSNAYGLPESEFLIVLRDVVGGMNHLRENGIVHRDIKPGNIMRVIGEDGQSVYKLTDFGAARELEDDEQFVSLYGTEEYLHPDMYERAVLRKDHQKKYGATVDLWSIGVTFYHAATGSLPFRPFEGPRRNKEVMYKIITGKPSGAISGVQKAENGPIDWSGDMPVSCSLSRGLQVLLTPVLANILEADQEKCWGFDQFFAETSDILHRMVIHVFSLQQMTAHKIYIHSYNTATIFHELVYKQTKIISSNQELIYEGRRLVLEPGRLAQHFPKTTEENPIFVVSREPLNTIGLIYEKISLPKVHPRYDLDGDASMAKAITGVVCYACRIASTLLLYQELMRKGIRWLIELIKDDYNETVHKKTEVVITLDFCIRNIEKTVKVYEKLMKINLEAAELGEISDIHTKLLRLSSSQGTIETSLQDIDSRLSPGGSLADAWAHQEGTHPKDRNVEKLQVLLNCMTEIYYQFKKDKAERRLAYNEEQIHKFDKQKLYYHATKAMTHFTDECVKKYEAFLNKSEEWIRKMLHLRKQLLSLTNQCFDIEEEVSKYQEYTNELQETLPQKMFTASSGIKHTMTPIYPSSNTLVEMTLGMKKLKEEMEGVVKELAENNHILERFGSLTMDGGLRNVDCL
Sequence of UniProt Q9NYB0 (Q9NYB0 whole entry, looked up): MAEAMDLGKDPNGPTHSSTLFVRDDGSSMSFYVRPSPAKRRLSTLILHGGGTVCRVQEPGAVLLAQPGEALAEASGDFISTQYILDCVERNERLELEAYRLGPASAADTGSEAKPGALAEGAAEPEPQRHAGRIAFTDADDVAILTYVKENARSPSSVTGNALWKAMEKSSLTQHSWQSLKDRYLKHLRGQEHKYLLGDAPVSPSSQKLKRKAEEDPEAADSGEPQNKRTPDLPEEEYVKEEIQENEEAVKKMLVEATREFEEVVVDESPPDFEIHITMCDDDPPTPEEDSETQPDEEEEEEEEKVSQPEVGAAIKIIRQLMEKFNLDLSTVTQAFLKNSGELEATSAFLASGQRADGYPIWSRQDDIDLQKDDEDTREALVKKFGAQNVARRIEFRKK
Sequence of UniProt Q9UJT0 (Q9UJT0 whole entry, looked up): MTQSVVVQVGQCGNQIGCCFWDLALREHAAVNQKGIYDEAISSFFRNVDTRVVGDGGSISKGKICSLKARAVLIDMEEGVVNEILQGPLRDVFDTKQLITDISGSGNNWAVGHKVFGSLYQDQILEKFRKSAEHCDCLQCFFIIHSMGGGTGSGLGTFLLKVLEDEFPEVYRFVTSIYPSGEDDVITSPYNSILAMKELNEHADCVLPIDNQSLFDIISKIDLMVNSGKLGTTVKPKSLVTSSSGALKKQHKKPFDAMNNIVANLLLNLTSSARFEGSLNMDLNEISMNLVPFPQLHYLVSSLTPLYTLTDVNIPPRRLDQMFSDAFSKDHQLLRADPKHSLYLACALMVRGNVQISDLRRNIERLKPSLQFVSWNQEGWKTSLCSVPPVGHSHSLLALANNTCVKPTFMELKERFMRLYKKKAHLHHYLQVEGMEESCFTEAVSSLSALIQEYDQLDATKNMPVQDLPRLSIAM
Sequence of UniProt Q8TDI8 (Q8TDI8 whole entry, looked up): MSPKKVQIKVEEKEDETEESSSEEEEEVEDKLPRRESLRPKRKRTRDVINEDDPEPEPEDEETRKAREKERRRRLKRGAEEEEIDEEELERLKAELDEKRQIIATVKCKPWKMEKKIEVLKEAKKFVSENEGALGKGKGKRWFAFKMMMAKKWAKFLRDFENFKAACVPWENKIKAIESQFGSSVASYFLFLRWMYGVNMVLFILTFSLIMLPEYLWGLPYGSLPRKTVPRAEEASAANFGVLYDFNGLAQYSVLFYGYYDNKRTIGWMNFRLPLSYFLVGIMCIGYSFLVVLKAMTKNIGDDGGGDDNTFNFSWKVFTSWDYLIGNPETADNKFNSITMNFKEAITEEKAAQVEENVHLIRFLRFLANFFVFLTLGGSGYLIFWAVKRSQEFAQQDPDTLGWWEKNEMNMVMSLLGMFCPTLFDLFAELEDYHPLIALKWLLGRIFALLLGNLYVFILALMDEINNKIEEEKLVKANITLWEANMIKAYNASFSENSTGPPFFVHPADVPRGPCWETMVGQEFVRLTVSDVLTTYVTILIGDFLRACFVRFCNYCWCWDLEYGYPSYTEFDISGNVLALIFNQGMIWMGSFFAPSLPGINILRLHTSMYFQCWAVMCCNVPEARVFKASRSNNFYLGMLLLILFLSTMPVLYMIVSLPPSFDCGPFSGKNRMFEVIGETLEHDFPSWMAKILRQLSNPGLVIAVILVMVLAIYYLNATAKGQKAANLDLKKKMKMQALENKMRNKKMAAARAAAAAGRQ
Sequence of UniProt Q9NUY8 (Q9NUY8 whole entry, looked up): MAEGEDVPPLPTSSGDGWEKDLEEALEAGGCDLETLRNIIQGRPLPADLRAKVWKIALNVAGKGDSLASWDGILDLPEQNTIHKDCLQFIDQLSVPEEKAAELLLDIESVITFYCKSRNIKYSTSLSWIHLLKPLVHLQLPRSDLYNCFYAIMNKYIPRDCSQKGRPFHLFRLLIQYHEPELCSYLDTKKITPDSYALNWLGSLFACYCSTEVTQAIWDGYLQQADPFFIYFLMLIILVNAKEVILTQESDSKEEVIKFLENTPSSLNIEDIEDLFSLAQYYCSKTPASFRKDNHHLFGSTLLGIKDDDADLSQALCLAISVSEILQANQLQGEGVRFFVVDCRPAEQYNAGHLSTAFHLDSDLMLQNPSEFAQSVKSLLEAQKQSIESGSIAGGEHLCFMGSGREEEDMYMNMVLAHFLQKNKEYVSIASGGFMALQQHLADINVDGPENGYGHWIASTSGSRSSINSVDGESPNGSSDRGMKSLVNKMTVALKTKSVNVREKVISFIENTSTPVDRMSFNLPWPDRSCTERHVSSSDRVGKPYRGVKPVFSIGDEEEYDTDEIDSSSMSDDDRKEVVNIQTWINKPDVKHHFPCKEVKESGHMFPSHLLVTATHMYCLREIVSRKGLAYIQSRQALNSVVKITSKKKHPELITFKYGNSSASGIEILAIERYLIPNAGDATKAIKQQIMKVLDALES
Sequence of UniProt Q8N511 (Q8N511 whole entry, looked up): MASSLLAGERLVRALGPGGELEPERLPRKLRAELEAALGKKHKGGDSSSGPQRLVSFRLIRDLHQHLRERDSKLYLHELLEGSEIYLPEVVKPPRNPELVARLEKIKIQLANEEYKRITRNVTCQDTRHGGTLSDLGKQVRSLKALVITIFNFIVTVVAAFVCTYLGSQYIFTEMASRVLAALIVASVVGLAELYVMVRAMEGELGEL
Sequence of UniProt P07437 (P07437 whole entry, looked up): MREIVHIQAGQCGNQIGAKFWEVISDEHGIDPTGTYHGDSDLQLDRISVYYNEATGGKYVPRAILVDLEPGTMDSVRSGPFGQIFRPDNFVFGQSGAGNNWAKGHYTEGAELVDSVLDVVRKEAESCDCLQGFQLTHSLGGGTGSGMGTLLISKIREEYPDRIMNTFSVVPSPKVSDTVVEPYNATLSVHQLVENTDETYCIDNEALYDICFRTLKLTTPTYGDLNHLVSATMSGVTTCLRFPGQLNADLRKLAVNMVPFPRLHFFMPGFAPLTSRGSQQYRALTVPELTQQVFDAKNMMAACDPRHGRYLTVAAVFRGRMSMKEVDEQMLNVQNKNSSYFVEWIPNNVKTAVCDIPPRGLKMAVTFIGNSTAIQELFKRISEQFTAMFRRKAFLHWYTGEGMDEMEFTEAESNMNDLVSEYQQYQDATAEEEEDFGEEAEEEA

Row | Target | log2 fold change [1] | log2 fold change (vorinostat) | log2 fold change (silmitasertib) | log2 fold change [2] | log2 fold change (entospletinib)
1 | TBK1 (UniProt Q9UHD2) | -0.04 | -0.361 | 0.189 | 0.125 | 0.204
2 | TERF2IP (UniProt Q9NYB0) | 0.038 | 0.072 | 0.008 | 0.011 | 0.011
3 | TBC1D23 (UniProt Q9NUY8) | 0.031 | -0.252 (active) | -0.023 | -0.001 | 0
4 | TUBE1 (UniProt Q9UJT0) | 0.024 | -0.264 (active) | -0.049 | -0.036 | -0.027
5 | TMEM199 (UniProt Q8N511) | 0.021 | 0.13 | -0.017 | -0.005 | 0.008
6 | TMC1 (UniProt Q8TDI8) | 0.015 | -0.121 | 0.02 | -0.337 | 0.012
7 | TUBB (UniProt P07437) | 0.025 | -0.529 (active) | 0.009 | 0.032 | -0.018
8 | TUBA1B (UniProt P68363) | -0.005 | -0.66 (active) | 0.018 | 0.026 | 0.01
9 | TRIM23 (UniProt P36406) | 0.064 | 0.073 | -0.03 | -0.02 | -0.032

Reference: the supplement of paper PMC10849652
